Test results from PubChem BioAssay (EPA / NIEHS).
Values joined by “and” are separate entries in the source; they are usually repeats but may differ in a detail not shown here. Identical values can stand only once. The source holds several records for some structures; these can differ, active in one and inactive in another. Active and inactive are the calls of the source. How the source made its calls: active means hit-call score of the fitted dose curve at least 0.9, where 1 is the maximum; inactive means score below 0.9.

Read-out: not listed separately
Assay: BSK_IMphg_SRB: Viability Assessment in the BioMAP Diversity Plus: IMphg Assay (AID 2284292);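 further: measured one day after compound addition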
Conditions: primary human endothelial cells with macrophages
Procedure, shortened: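 Human venular endothelial cells with macrophages, 24 h after chemical dosing; total protein by 0.1% SRB staining after 10% TCA fixation, read at 560 nm. Positive-direction fitting versus DMSO baseline.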

Question: With O=C(CC(=O)C(F)(F)C(F)(F)C(F)(F)F)c1cccs1 as the compound, how does the AC50 read?
Answer: 44.9 µM (active) and 39.7 µM (active)

Question: Which outcome does the source give for O=P(O)(O)CCC(F)(F)C(F)(F)C(F)(F)C(F)(F)C(F)(F)C(F)(F)C(F)(F)C(F)(F)F here?
Answer: inactive

Question: Which AC50 does the source give for O=C(O)C(F)(F)OC(F)(F)C(F)(F)OC(F)(F)C(F)(F)OC(F)(F)C(F)(F)C(F)(F)C(F)(F)F here?
Answer: 53.4 µM (active) and 51.8 µM (active)

Question: With C=CC(=O)OCCC(F)(F)C(F)(F)C(F)(F)C(F)(F)C(F)(F)C(F)(F)C(F)(F)C(F)(F)F as the compound, how does the outcome read?
Answer: inactive

Question: With O=S(=O)(O)C(F)(F)C(F)(F)C(F)(F)C(F)(F)C(F)(F)C(F)(F)C(F)(F)C(F)(F)C(F)(F)C(F)(F)F as the compound, how does the outcome read?
Answer: inactive

Question: With OCC(F)(F)C(F)(F)C(F)(F)C(F)(F)C(F)(F)C(F)(F)C(F)(F)C(F)(F)C(F)(F)C(F)(F)C(F)(F)F as the compound, how does the outcome read?
Answer: inactive

Question: Which outcome does the source give for O=C(O)CCC(F)(F)C(F)(F)C(F)(F)C(F)(F)C(F)(F)C(F)(F)F here?
Answer: inactive

Question: For CN(Cc1cnc2nc(N)nc(N)c2n1)c1ccc(C(=O)N[C@@H](CCC(=O)O)C(=O)O)cc1, which outcome is on record?
Answer: inactive

Question: For O=P(O)(O)CCC(F)(F)C(F)(F)C(F)(F)C(F)(F)C(F)(F)C(F)(F)F, which outcome is on record?
Answer: inactive

Question: With CN(CCO)S(=O)(=O)C(F)(F)C(F)(F)C(F)(F)C(F)(F)C(F)(F)C(F)(F)C(F)(F)C(F)(F)F as the compound, how does the outcome read?
Answer: inactive

Question: For O=C(O)CCC(F)(F)C(F)(F)C(F)(F)C(F)(F)C(F)(F)F, which outcome is on record?
Answer: inactive

Read-out: Macrophage colony-stimulating factor (MCSF), CSF1 (gene 1435)
Assay: BSK_IMphg_MCSF: BioMAP Diversity Plus: IMphg Assay for Macrophage colony-stimulating factor (MCSF) Biomarker Activity (AID 2284293)
Conditions: primary human endothelial cells with macrophages
Procedure, shortened: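 Co-culture of human venular endothelial cells and macrophages, 24 hours of chemical exposure. M-CSF quantified by ELISA, with parallel SRB total-protein staining for cytotoxicity; activity fitted relative to DMSO.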

Question: For O=C(CC(=O)C(F)(F)C(F)(F)C(F)(F)F)c1cccs1, which outcome is on record?
Answer: inactive

Question: For O=P(O)(O)CCC(F)(F)C(F)(F)C(F)(F)C(F)(F)C(F)(F)C(F)(F)C(F)(F)C(F)(F)F, which outcome is on record?
Answer: inactive

Question: For O=C(O)C(F)(F)OC(F)(F)C(F)(F)OC(F)(F)C(F)(F)OC(F)(F)C(F)(F)C(F)(F)C(F)(F)F, which outcome is on record?
Answer: inactive

Question: For C=CC(=O)OCCC(F)(F)C(F)(F)C(F)(F)C(F)(F)C(F)(F)C(F)(F)C(F)(F)C(F)(F)F, which outcome is on record?
Answer: inactive

Question: Which outcome does the source give for O=S(=O)(O)C(F)(F)C(F)(F)C(F)(F)C(F)(F)C(F)(F)C(F)(F)C(F)(F)C(F)(F)C(F)(F)C(F)(F)F here?
Answer: inactive

Question: Which outcome does the source give for OCC(F)(F)C(F)(F)C(F)(F)C(F)(F)C(F)(F)C(F)(F)C(F)(F)C(F)(F)C(F)(F)C(F)(F)C(F)(F)F here?
Answer: inactive

Question: For O=C(O)CCC(F)(F)C(F)(F)C(F)(F)C(F)(F)C(F)(F)C(F)(F)F, which outcome is on record?
Answer: inactive

Question: For CN(Cc1cnc2nc(N)nc(N)c2n1)c1ccc(C(=O)N[C@@H](CCC(=O)O)C(=O)O)cc1, which outcome is on record?
Answer: inactive

Question: Which outcome does the source give for O=P(O)(O)CCC(F)(F)C(F)(F)C(F)(F)C(F)(F)C(F)(F)C(F)(F)F here?
Answer: inactive

Question: Which outcome does the source give for CN(CCO)S(=O)(=O)C(F)(F)C(F)(F)C(F)(F)C(F)(F)C(F)(F)C(F)(F)C(F)(F)C(F)(F)F here?
Answer: inactive

Question: For O=C(O)CCC(F)(F)C(F)(F)C(F)(F)C(F)(F)C(F)(F)F, which outcome is on record?
Answer: inactive

Read-out: Interleukin-10 (IL10), IL10 (gene 3586)
Assay: BSK_IMphg_IL10: BioMAP Diversity Plus: IMphg Assay for Interleukin-10 (IL10) Biomarker Activity (AID 2284294)
Conditions: primary human endothelial cells with macrophages
Procedure, shortened: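 Human venular endothelial cells cocultured with macrophages, dosed 24 h; IL-10 measured by ELISA, activity relative to DMSO. Cytotoxicity assessed in parallel cultures by sulforhodamine B total-protein staining.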

Question: With O=C(CC(=O)C(F)(F)C(F)(F)C(F)(F)F)c1cccs1 as the compound, how does the AC50 read?
Answer: 22 µM (active) and 29.2 µM (active)

Question: Which AC50 does the source give for O=P(O)(O)CCC(F)(F)C(F)(F)C(F)(F)C(F)(F)C(F)(F)C(F)(F)C(F)(F)C(F)(F)F here?
Answer: 39.7 µM (active) and 31.3 µM (active)

Question: For O=C(O)C(F)(F)OC(F)(F)C(F)(F)OC(F)(F)C(F)(F)OC(F)(F)C(F)(F)C(F)(F)C(F)(F)F, which AC50 is on record?
Answer: 53.4 µM (active) and 56.3 µM (active)

Question: Which outcome does the source give for C=CC(=O)OCCC(F)(F)C(F)(F)C(F)(F)C(F)(F)C(F)(F)C(F)(F)C(F)(F)C(F)(F)F here?
Answer: inactive

Question: For O=S(=O)(O)C(F)(F)C(F)(F)C(F)(F)C(F)(F)C(F)(F)C(F)(F)C(F)(F)C(F)(F)C(F)(F)C(F)(F)F, which AC50 is on record?
Answer: 13.3 µM (active)

Question: What about the outcome of the same compound?
Answer: inactive

Question: Which AC50 does the source give for OCC(F)(F)C(F)(F)C(F)(F)C(F)(F)C(F)(F)C(F)(F)C(F)(F)C(F)(F)C(F)(F)C(F)(F)C(F)(F)F here?
Answer: 0.835 µM (active)

Question: What about the outcome of the same compound?
Answer: inactive

Question: Which AC50 does the source give for O=C(O)CCC(F)(F)C(F)(F)C(F)(F)C(F)(F)C(F)(F)C(F)(F)F here?
Answer: 38 µM (active) and 30 µM (active)

Question: For CN(Cc1cnc2nc(N)nc(N)c2n1)c1ccc(C(=O)N[C@@H](CCC(=O)O)C(=O)O)cc1, which outcome is on record?
Answer: inactive

Question: With O=P(O)(O)CCC(F)(F)C(F)(F)C(F)(F)C(F)(F)C(F)(F)C(F)(F)F as the compound, how does the outcome read?
Answer: inactive

Question: For CN(CCO)S(=O)(=O)C(F)(F)C(F)(F)C(F)(F)C(F)(F)C(F)(F)C(F)(F)C(F)(F)C(F)(F)F, which outcome is on record?
Answer: inactive

Question: For O=C(O)CCC(F)(F)C(F)(F)C(F)(F)C(F)(F)C(F)(F)F, which outcome is on record?
Answer: inactive

Read-out: not listed separately
Assay: BSK_IMphg_SRB.Mphg: Macrophage Viability Assessment in the BioMAP Diversity Plus: IMphg Assay (AID 2284295)
Conditions: primary human endothelial cells with macrophages
Procedure, shortened: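 Venular endothelial cells co-cultured with macrophages, read 24 h after dosing. Total protein measured by 0.1% SRB staining after 10% TCA fixation, absorbance at 560 nm. Fitted in positive direction against DMSO baseline.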

Question: With O=C(CC(=O)C(F)(F)C(F)(F)C(F)(F)F)c1cccs1 as the compound, how does the AC50 read?
Answer: 43.1 µM (active) and 42.7 µM (active)

Question: Which outcome does the source give for O=P(O)(O)CCC(F)(F)C(F)(F)C(F)(F)C(F)(F)C(F)(F)C(F)(F)C(F)(F)C(F)(F)F here?
Answer: inactive

Question: Which AC50 does the source give for O=C(O)C(F)(F)OC(F)(F)C(F)(F)OC(F)(F)C(F)(F)OC(F)(F)C(F)(F)C(F)(F)C(F)(F)F here?
Answer: 42.9 µM (active) and 45.1 µM (active)

Question: With C=CC(=O)OCCC(F)(F)C(F)(F)C(F)(F)C(F)(F)C(F)(F)C(F)(F)C(F)(F)C(F)(F)F as the compound, how does the outcome read?
Answer: inactive

Question: Which AC50 does the source give for O=S(=O)(O)C(F)(F)C(F)(F)C(F)(F)C(F)(F)C(F)(F)C(F)(F)C(F)(F)C(F)(F)C(F)(F)C(F)(F)F here?
Answer: 668 nM (active)

Question: And the outcome?
Answer: inactive

Question: Which AC50 does the source give for OCC(F)(F)C(F)(F)C(F)(F)C(F)(F)C(F)(F)C(F)(F)C(F)(F)C(F)(F)C(F)(F)C(F)(F)C(F)(F)F here?
Answer: 550 nM (active) and 521 nM (active)

Question: For O=C(O)CCC(F)(F)C(F)(F)C(F)(F)C(F)(F)C(F)(F)C(F)(F)F, which outcome is on record?
Answer: inactive

Question: Which AC50 does the source give for CN(Cc1cnc2nc(N)nc(N)c2n1)c1ccc(C(=O)N[C@@H](CCC(=O)O)C(=O)O)cc1 here?
Answer: 3260 nM (active)

Question: What about the outcome of the same compound?
Answer: inactive

Question: For O=P(O)(O)CCC(F)(F)C(F)(F)C(F)(F)C(F)(F)C(F)(F)C(F)(F)F, which outcome is on record?
Answer: inactive

Question: With CN(CCO)S(=O)(=O)C(F)(F)C(F)(F)C(F)(F)C(F)(F)C(F)(F)C(F)(F)C(F)(F)C(F)(F)F as the compound, how does the outcome read?
Answer: inactive

Question: For O=C(O)CCC(F)(F)C(F)(F)C(F)(F)C(F)(F)C(F)(F)F, which outcome is on record?
Answer: inactive
